# Source: publication PMC7862700, “An all-to-all approach to the identification of sequence-specific readers for epigenetic DNA modifications on cytosine”
# Tests used:
# Assay in all cases: DAPPL (digital affinity profiling via proximity ligation, sequencing); 10 mM Tris-HCl pH 7.5, 50 mM NaCl, 1 mM DTT, 4% glycerol, room temperature, 30 min; GST-TFs on glutathione beads, 16-mer random dsDNA library, 0.1% formaldehyde crosslink after washing; high values mean tight binding
# Conditions in all cases: protein: recombinant; tags: N-terminal GST; dsDNA, one strand shown
# [1] = target: T1, FLI1 (Homo sapiens, UniProt Q01543 1-452)
# T1 sequence: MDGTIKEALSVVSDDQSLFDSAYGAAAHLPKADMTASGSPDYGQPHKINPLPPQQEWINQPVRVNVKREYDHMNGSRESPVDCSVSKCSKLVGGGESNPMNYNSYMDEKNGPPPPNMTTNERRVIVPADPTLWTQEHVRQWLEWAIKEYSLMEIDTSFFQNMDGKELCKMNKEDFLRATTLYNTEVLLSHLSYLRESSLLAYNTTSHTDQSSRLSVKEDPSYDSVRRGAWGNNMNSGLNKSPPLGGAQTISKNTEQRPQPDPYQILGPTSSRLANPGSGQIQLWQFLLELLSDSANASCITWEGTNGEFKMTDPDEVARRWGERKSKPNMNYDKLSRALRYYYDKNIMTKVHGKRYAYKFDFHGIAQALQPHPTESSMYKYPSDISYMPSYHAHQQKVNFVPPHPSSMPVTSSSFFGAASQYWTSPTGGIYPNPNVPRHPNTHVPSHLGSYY
# Summary of the method: (§1)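 Human transcription factors fused to GST were expressed in yeast, captured on glutathione beads, given DNA barcodes and pooled with a GST-only negative control. Pools were incubated with 200 nmole of a 16-mer random double-stranded DNA library in Tris/NaCl/DTT/glycerol buffer at room temperature for 30 min. They were then washed, crosslinked with 0.1% formaldehyde, proximity-ligated (BsaI/T4 ligase, 1 h, 37 °C), PCR-amplified and sequenced on an Illumina NextSeq500. Binding signal is each 6-mer's read frequency for a factor divided by its frequency for the GST control.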
# [2] = target: T2, ELK1 (Homo sapiens, UniProt P19419 1-428)
# T2 sequence: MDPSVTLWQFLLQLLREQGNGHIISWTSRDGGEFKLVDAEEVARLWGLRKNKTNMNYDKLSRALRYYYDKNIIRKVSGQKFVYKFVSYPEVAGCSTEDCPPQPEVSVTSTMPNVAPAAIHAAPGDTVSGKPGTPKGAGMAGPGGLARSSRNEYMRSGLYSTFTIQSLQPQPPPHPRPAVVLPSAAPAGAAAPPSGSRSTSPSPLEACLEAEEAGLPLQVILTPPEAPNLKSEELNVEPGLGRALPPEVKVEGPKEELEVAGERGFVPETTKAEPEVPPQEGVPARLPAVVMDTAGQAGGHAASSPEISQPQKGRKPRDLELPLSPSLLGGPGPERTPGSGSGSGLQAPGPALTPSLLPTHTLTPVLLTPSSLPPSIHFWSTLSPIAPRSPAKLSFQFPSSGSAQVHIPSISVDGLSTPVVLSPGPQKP
# Summary of the method: as §1
# [3] = target: T3, GABPA (Homo sapiens, UniProt Q06546 1-454)
# T3 sequence: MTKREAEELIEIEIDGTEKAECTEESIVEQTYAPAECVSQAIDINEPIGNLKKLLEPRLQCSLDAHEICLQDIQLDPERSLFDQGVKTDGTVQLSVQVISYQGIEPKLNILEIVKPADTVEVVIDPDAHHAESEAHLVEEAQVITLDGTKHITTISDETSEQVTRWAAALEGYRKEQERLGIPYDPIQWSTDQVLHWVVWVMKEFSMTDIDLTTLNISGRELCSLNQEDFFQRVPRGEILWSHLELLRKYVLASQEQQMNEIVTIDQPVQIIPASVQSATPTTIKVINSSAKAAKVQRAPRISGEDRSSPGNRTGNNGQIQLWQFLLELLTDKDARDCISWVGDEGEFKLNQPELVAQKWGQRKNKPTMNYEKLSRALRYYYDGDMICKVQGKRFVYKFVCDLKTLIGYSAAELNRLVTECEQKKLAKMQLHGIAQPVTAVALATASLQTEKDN
# Summary of the method: as §1
# [4] = target: T4, ERG (Homo sapiens, UniProt P11308 1-479)
# T4 sequence: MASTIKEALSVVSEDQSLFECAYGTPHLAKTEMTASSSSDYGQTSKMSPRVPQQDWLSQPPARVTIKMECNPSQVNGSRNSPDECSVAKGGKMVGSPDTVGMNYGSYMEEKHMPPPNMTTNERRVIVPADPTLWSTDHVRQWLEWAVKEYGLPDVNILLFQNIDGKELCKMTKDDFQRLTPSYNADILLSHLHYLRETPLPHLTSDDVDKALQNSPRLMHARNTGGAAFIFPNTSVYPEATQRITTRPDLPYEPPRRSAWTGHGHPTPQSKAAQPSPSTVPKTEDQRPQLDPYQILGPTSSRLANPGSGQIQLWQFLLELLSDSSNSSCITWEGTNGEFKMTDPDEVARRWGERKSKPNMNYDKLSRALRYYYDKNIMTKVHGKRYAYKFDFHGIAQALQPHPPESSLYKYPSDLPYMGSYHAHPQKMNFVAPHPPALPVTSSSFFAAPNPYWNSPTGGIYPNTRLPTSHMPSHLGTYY
# Summary of the method: as §1
# [5] = target: ELF1 (Homo sapiens, UniProt P32519 1-619)
# Chain of ELF1 (P32519 whole entry): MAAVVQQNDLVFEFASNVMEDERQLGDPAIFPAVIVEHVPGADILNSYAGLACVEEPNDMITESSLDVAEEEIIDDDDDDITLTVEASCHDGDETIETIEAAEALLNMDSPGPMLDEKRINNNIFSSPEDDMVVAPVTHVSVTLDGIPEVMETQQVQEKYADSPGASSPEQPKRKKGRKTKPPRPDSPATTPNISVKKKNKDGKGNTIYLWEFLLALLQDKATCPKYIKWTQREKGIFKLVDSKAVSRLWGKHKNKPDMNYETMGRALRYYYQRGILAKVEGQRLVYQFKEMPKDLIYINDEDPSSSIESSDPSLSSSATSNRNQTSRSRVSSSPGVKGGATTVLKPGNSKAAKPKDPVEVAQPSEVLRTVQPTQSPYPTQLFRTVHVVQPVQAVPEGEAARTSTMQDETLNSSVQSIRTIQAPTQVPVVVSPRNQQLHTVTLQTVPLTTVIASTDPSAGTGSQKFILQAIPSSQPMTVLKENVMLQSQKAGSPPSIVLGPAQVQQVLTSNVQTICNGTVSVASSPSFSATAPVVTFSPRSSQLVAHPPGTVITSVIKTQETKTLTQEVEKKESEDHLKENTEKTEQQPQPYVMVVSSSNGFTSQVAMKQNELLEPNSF
# Summary of the method: as §1
# [6] = target: T5, EHF (Homo sapiens, UniProt Q9NZC4 1-300)
# T5 sequence: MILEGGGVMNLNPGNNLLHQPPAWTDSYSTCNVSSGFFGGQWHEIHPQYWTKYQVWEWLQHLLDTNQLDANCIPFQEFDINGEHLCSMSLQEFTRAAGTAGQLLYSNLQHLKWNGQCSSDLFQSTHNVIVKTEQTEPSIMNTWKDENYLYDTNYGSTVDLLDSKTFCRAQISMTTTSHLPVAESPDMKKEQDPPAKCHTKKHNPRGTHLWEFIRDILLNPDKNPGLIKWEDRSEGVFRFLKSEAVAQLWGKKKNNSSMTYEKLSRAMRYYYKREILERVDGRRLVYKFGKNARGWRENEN
# Summary of the method: as §1
# [7] = target: SPI1 (Homo sapiens, UniProt P17947 1-270)
# Summary of the method: as §1
# [8] = target: SPIB (Homo sapiens, UniProt Q01892 1-262)
# Chain of SPIB (Q01892 whole entry): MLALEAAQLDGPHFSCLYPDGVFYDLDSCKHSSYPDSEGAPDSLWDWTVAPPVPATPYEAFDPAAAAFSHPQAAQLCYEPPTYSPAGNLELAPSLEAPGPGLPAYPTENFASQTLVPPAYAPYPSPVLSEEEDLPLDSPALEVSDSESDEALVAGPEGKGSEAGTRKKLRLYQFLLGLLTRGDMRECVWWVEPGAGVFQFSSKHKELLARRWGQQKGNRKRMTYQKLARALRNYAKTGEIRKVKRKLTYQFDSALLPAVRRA
# Summary of the method: as §1
# [9] = target: T6, ELK3 (Homo sapiens, UniProt P41970 1-407)
# T6 sequence: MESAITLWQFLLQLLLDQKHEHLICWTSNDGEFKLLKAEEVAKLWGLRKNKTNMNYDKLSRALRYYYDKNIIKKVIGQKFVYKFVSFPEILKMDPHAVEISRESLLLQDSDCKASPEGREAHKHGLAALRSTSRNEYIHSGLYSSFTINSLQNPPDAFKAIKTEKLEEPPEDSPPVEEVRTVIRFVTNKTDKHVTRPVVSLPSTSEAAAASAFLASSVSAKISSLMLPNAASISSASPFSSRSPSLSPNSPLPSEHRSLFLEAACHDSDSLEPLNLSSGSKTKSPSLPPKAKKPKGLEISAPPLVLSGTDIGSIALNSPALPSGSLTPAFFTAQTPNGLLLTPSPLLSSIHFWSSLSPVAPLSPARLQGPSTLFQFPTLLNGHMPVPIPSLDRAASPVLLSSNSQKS
# Summary of the method: as §1
Sequence,binding signal [1],binding signal [2],binding signal [3],binding signal [4],binding signal [5],binding signal [6],binding signal [7],binding signal [8],binding signal [9]
CTGGTC,"1.11 fold enrichment (6-mer frequency, TF over GST control)","1.23 fold enrichment (6-mer frequency, TF over GST control)","1.25 fold enrichment (6-mer frequency, TF over GST control)","1.2 fold enrichment (6-mer frequency, TF over GST control)","1.15 fold enrichment (6-mer frequency, TF over GST control)","1.2 fold enrichment (6-mer frequency, TF over GST control)","1.13 fold enrichment (6-mer frequency, TF over GST control)","1.35 fold enrichment (6-mer frequency, TF over GST control)","1.09 fold enrichment (6-mer frequency, TF over GST control)"
CCTACA,"1.35 fold enrichment (6-mer frequency, TF over GST control)","1.26 fold enrichment (6-mer frequency, TF over GST control)","1.33 fold enrichment (6-mer frequency, TF over GST control)","1.21 fold enrichment (6-mer frequency, TF over GST control)","1.19 fold enrichment (6-mer frequency, TF over GST control)","1.18 fold enrichment (6-mer frequency, TF over GST control)","1.16 fold enrichment (6-mer frequency, TF over GST control)","1.17 fold enrichment (6-mer frequency, TF over GST control)","1.19 fold enrichment (6-mer frequency, TF over GST control)"
AGAAAT,"1.05 fold enrichment (6-mer frequency, TF over GST control)","1.13 fold enrichment (6-mer frequency, TF over GST control)","1.17 fold enrichment (6-mer frequency, TF over GST control)","1.1 fold enrichment (6-mer frequency, TF over GST control)","1.15 fold enrichment (6-mer frequency, TF over GST control)","1.16 fold enrichment (6-mer frequency, TF over GST control)","1.16 fold enrichment (6-mer frequency, TF over GST control)","1.11 fold enrichment (6-mer frequency, TF over GST control)","1.2 fold enrichment (6-mer frequency, TF over GST control)"
TTATTC,"1.48 fold enrichment (6-mer frequency, TF over GST control)","1.41 fold enrichment (6-mer frequency, TF over GST control)","1.38 fold enrichment (6-mer frequency, TF over GST control)","1.34 fold enrichment (6-mer frequency, TF over GST control)","1.3 fold enrichment (6-mer frequency, TF over GST control)","1.29 fold enrichment (6-mer frequency, TF over GST control)","1.33 fold enrichment (6-mer frequency, TF over GST control)","1.39 fold enrichment (6-mer frequency, TF over GST control)","1.45 fold enrichment (6-mer frequency, TF over GST control)"
AATTGG,"1.38 fold enrichment (6-mer frequency, TF over GST control)","1.36 fold enrichment (6-mer frequency, TF over GST control)","1.31 fold enrichment (6-mer frequency, TF over GST control)","1.34 fold enrichment (6-mer frequency, TF over GST control)","1.33 fold enrichment (6-mer frequency, TF over GST control)","1.42 fold enrichment (6-mer frequency, TF over GST control)","1.4 fold enrichment (6-mer frequency, TF over GST control)","1.42 fold enrichment (6-mer frequency, TF over GST control)","1.48 fold enrichment (6-mer frequency, TF over GST control)"
ACCCCG,"1.24 fold enrichment (6-mer frequency, TF over GST control)","1.3 fold enrichment (6-mer frequency, TF over GST control)","1.29 fold enrichment (6-mer frequency, TF over GST control)","1.24 fold enrichment (6-mer frequency, TF over GST control)","1.31 fold enrichment (6-mer frequency, TF over GST control)","1.27 fold enrichment (6-mer frequency, TF over GST control)","1.14 fold enrichment (6-mer frequency, TF over GST control)","1.3 fold enrichment (6-mer frequency, TF over GST control)","1.21 fold enrichment (6-mer frequency, TF over GST control)"
AAGCTG,"1.21 fold enrichment (6-mer frequency, TF over GST control)","1.24 fold enrichment (6-mer frequency, TF over GST control)","1.16 fold enrichment (6-mer frequency, TF over GST control)","1.13 fold enrichment (6-mer frequency, TF over GST control)","1.16 fold enrichment (6-mer frequency, TF over GST control)","1.08 fold enrichment (6-mer frequency, TF over GST control)","1.03 fold enrichment (6-mer frequency, TF over GST control)","1.14 fold enrichment (6-mer frequency, TF over GST control)","1.08 fold enrichment (6-mer frequency, TF over GST control)"
GTTTTA,"1.17 fold enrichment (6-mer frequency, TF over GST control)","1.05 fold enrichment (6-mer frequency, TF over GST control)","1.14 fold enrichment (6-mer frequency, TF over GST control)","1.07 fold enrichment (6-mer frequency, TF over GST control)","1.07 fold enrichment (6-mer frequency, TF over GST control)","1.11 fold enrichment (6-mer frequency, TF over GST control)","1.12 fold enrichment (6-mer frequency, TF over GST control)","1.16 fold enrichment (6-mer frequency, TF over GST control)","1.08 fold enrichment (6-mer frequency, TF over GST control)"
